About 8,800 targets were measured; listed, in parts, are those with a hit and a random draw of the rest. About 0.5% of all pairs of compound and target were hits.
Key:
Experiment in all cases: log2 fold change, soluble protein after heating vs DMSO (PISA); higher = thermal stabilisation; K562 lysate, 10 uM; active = over 0.2 and 3.5 SD of the protein, either way, in both replicates (recomputed)
erlotinib = compound: C#Cc1cccc(Nc2ncnc3cc(OCCOC)c(OCCOC)cc23)c1 [erlotinib]
How it was run: (§1)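 K562 pellets were dounce-homogenised in PBS pH 7.4 containing 1 mM MgCl2, and the crude extract, at 1 mg/mL protein, was exposed to 10 μM compound for 30 min. Aliquots were heated for 3 min across 48°C-58°C, pooled, brought to 0.5% NP-40 at 4°C and spun at 21,000xg for 90 min, with the supernatant taken as soluble protein. TMTpro 16plex LC-MS/MS with equalised channel sums quantified that protein. Values are log-two fold changes in thermal stability relative to solvent controls, taken from duplicates.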

[1] = compound: C/C(=N\NC(=O)C1=CC(=CC=C1)S(=O)(=O)N2CCOCC2)/C3=C(C=CC(=C3)Cl)O
How it was run: as §1

[2] = compound: C1=CC(=CC=C1C2=NC3=C(N2)C=C(C=C3)C(=O)N)OC4=CC=C(C=C4)Cl
How it was run: as §1

[3] = compound: C1=CC2=C(C=CC(=C2)/C=C\3/C(=O)NC(=NCC4=CC=CS4)S3)N=C1
How it was run: as §1

[4] = compound: C1=CC2=NC=CN=C2C=C1/C=C/3\C(=O)NC(=O)S3
How it was run: as §1

[5] = compound: C1=CC=C(C=C1)C2=NC(=C(N2)C3=CC=NC=C3)C4=CC(=C(C=C4)Cl)O
How it was run: as §1

[6] = compound: C1=CC=C2C(=C1)C3=NNC4=CC=CC(=C43)C2=O
How it was run: as §1

[7] = compound: C1CCN(C1)C(=O)NC2=CC=CC(=C2)NC3=NC=C(C(=N3)NCCC4=CN=CN4)Br
How it was run: as §1

[8] = compound: C1CN(CCC1(CC2=CC=C(C=C2)Cl)N)C3=NC=NC4=C3C=CN4
How it was run: as §1

IRAK-1-4 Inhibitor I = compound: C1COCCN1CCN2C3=CC=CC=C3N=C2NC(=O)C4=CC(=CC=C4)[N+](=O)[O-] [IRAK-1-4 Inhibitor I]
How it was run: as §1

ibrutinib = compound: C=CC(=O)N1CCC[C@@H](n2nc(-c3ccc(Oc4ccccc4)cc3)c3c(N)ncnc32)C1 [ibrutinib]
How it was run: as §1

[9] = compound: CC(=O)c1cnc2ccc(-c3cc(Cl)c(O)c(Cl)c3)nc2c1N[C@H]1CC[C@H](CN(C)C)CC1
How it was run: as §1

ralimetinib = compound: CC(C)(C)Cn1c(N)nc2ccc(-c3[nH]c(C(C)(C)C)nc3-c3ccc(F)cc3)nc21 [ralimetinib]
How it was run: as §1

[10] = compound: CC(C)(O)CC(=O)NCCn1ccc2ncnc(Nc3ccc(Oc4cccc(C(F)(F)F)c4)c(Cl)c3)c21
How it was run: as §1

[11] = compound: CC(C)C1=C2N=C(C=C(N2N=C1)NCC3=CC=CC=C3)NCCCCCCN
How it was run: as §1

[12] = compound: CC1=C(C(CC(=O)N1)C2=CC=C(C=C2)C(F)(F)F)C(=O)NC3=C(C=C4C(=C3)C=NN4)F
How it was run: as §1

[13] = compound: CC1=C(C2=C(C=C1)C(=O)C3=CC=CC=C3N2CCCN)C
How it was run: as §1

[14] = compound: CC1=C(C=C(C=C1)NC(=O)C2=CC(=CC=C2)C(C)(C)C#N)NC3=CC4=C(C=C3)N=CN(C4=O)C
How it was run: as §1

[15] = compound: CC1=C(C=C(C=C1)NC(=O)C2=CC(=CC=C2)N(C)C)NC(=O)C3=CC=C(C=C3)O
How it was run: as §1

[16] = compound: CC1=CC=C(C=C1)SC2=C3C=C(SC3=CN=C2)C(=O)N
How it was run: as §1

Measured: log2 fold change

RAB1B (UniProt Q9H0U4)
inactive: erlotinib -0.009 | [1] -0.005 | [2] 0.011 | [3] 0.019 | [4] -0.002 | [5] 0.005 | [6] -0.008 | [7] 0.014 | [8] 0.003 | IRAK-1-4 Inhibitor I 0.055 | ibrutinib -0.011 | [9] -0.01 | ralimetinib -0.014 | [10] -0.012 | [11] -0.006 | [12] 0.02 | [13] -0.014 | [14] -0.036 | [15] -0.011 | [16] -0.006

RCOR3 isoform 3 (UniProt Q9P2K3)
inactive: erlotinib -0.033 | [1] 0.025 | [2] 0.022 | [3] 0.009 | [4] -0.006 | [5] -0.017 | [6] -0.012 | [7] -0.02 | [8] -0.015 | IRAK-1-4 Inhibitor I -0.015 | ibrutinib -0.009 | [9] -0.03 | ralimetinib 0.014 | [10] -0.004 | [11] 0.011 | [12] 0 | [13] 0.002 | [14] -0.038 | [15] 0.002 | [16] -0.011

RHOA (UniProt P61586)
Sequence of UniProt P61586 (P61586 whole entry, looked up): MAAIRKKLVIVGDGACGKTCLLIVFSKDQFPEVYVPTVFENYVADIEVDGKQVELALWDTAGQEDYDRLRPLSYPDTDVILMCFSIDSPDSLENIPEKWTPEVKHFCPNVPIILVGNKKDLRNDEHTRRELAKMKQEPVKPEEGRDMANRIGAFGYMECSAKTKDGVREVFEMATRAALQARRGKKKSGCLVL
inactive: erlotinib 0.001 | [1] -0.093 | [2] 0.049 | [3] -0.093 | [4] -0.09 | [5] 0.064 | [6] 0.038 | [7] -0.022 | [8] 0.039 | IRAK-1-4 Inhibitor I -0.022 | ibrutinib 0.36 | [9] -0.041 | ralimetinib 0.014 | [10] 0.094 | [11] 0.031 | [12] 0.003 | [13] 0.093 | [14] -0.02 | [15] -0.022 | [16] -0.006

SCAF1 (UniProt Q9H7N4)
Sequence of UniProt Q9H7N4 (Q9H7N4 whole entry, looked up): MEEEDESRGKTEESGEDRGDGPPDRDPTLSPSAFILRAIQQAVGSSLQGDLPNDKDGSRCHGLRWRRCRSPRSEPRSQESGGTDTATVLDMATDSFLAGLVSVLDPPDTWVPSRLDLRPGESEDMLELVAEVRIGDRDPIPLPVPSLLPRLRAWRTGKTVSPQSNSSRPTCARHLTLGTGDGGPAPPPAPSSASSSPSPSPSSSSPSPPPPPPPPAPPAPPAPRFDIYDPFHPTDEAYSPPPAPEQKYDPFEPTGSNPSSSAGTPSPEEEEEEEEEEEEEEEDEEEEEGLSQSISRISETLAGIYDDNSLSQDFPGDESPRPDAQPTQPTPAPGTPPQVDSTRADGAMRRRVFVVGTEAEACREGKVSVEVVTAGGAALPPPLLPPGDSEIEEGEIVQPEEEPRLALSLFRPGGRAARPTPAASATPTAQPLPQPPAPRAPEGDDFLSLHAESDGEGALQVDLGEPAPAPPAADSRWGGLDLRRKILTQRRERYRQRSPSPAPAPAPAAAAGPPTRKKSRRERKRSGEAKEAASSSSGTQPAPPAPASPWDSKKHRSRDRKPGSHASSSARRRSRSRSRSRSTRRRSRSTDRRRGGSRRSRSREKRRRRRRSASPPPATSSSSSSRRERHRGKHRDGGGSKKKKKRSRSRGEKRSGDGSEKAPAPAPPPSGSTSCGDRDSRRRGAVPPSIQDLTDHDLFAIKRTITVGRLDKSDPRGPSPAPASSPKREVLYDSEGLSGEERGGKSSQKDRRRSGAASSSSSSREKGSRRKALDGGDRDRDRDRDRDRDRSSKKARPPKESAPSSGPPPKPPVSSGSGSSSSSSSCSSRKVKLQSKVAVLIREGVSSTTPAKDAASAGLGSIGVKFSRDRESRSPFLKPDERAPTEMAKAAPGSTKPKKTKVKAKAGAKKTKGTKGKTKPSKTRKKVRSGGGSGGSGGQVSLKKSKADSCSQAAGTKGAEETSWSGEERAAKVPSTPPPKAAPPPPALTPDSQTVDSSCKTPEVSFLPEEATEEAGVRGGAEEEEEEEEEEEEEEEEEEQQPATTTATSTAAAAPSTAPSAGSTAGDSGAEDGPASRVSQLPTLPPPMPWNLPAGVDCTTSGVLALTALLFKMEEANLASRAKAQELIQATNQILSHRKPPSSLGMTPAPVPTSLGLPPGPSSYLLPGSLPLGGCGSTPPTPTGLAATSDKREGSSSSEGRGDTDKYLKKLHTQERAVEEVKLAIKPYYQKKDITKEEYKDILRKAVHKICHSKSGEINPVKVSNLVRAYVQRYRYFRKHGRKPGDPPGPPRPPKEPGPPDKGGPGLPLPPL
inactive: erlotinib 0.016 | [1] 0.113 | [2] 0.066 | [3] 0.218 | [4] 0.025 | [5] -0.022 | [6] 0.033 | [7] 0.047 | [8] 0.041 | IRAK-1-4 Inhibitor I 0.081 | ibrutinib 0.219 | [9] -0.054 | ralimetinib -0.025 | [10] 0.171 | [11] 0.042 | [12] 0.065 | [13] -0.06 | [14] 0.056 | [15] 0.056 | [16] 0.002

RRAGA (UniProt Q7L523)
inactive: erlotinib -0.022 | [1] -0.019 | [2] 0.001 | [3] -0.065 | [4] 0.118 | [5] -0.107 | [6] -0.008 | [7] -0.062 | [8] 0.005 | IRAK-1-4 Inhibitor I 0.026 | ibrutinib -0.114 | [9] 0.008 | ralimetinib -0.112 | [10] -0.524 | [11] 0.006 | [12] 0.005 | [13] -0.089 | [14] 0.079 | [15] 0.343 | [16] -0.113

RAPGEF2, A0A2R8YGD3
inactive: erlotinib -0.009 | [1] 0.16 | [2] 0.038 | [3] 0.042 | [4] -0.083 | [5] -0.047 | [6] 0.053 | [7] 0.007 | [8] -0.085 | IRAK-1-4 Inhibitor I 0.007 | ibrutinib -0.059 | [9] 0.007 | ralimetinib 0.008 | [10] -0.037 | [11] 0.008 | [12] 0.054 | [13] -0.07 | [14] 0.025 | [15] -0.025 | [16] 0.023

RAP1B (UniProt P61224)
Sequence of UniProt P61224 (P61224 whole entry, looked up): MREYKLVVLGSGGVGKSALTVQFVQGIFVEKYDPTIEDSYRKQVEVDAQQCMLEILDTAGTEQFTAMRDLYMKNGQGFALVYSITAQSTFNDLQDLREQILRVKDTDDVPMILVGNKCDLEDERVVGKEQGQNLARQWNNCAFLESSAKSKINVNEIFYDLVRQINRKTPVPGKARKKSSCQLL
inactive: erlotinib -0.017 | [1] -0.085 | [2] 0.024 | [3] 0.016 | [4] -0.031 | [5] 0.006 | [6] -0.014 | [7] -0.033 | [8] -0.004 | IRAK-1-4 Inhibitor I 0.014 | ibrutinib -0.024 | [9] -0.005 | ralimetinib 0.051 | [10] -0.03 | [11] -0.014 | [12] -0.01 | [13] 0.004 | [14] 0.008 | [15] -0.017 | [16] -0.008

RAB3IL1 (UniProt E9PK89)
inactive: erlotinib -0.016 | [1] -0.075 | [2] 0.124 | [3] 0.013 | [4] -0.048 | [5] -0.04 | [6] 0.093 | [7] -0.034 | [8] -0.12 | IRAK-1-4 Inhibitor I 0.109 | ibrutinib 0.066 | [9] 0.045 | ralimetinib -0.028 | [10] -0.08 | [11] -0.069 | [12] 0.052 | [13] 0.071 | [14] 0.025 | [15] 0.135 | [16] -0.031

SEC62 (UniProt Q99442)
Sequence of UniProt Q99442 (Q99442 whole entry, looked up): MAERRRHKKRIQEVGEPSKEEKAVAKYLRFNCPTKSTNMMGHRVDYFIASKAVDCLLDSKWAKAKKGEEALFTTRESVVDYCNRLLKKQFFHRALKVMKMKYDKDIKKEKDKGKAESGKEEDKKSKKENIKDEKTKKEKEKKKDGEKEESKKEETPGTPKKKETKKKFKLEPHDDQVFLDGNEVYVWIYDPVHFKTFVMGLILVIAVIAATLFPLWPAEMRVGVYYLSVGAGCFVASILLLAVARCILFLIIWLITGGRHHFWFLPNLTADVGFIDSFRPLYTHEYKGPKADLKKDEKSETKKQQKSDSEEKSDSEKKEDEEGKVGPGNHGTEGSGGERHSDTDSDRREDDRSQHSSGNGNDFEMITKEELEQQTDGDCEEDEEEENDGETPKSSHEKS
inactive: erlotinib -0.046 | [1] -0.008 | [2] 0.018 | [3] 0.046 | [4] -0.021 | [5] 0.036 | [6] -0.022 | [7] -0.017 | [8] -0.009 | IRAK-1-4 Inhibitor I 0.042 | ibrutinib 0.002 | [9] -0.027 | ralimetinib -0.032 | [10] -0.058 | [11] 0.02 | [12] 0.013 | [13] -0.006 | [14] 0.022 | [15] 0.002 | [16] -0.015

RPS18 (UniProt P62269)
inactive: erlotinib -0.021 | [1] -0.088 | [2] -0.007 | [3] -0.006 | [4] -0.004 | [5] -0.012 | [6] -0.007 | [7] 0.005 | [8] 0.004 | IRAK-1-4 Inhibitor I 0.047 | ibrutinib -0.016 | [9] 0.01 | ralimetinib -0.006 | [10] -0.02 | [11] 0.008 | [12] -0.037 | [13] -0.1 | [14] 0 | [15] -0.006 | [16] -0.012

RNPS1 (UniProt Q15287)
inactive: erlotinib -0.008 | [1] -0.105 | [2] 0.025 | [3] -0.151 | [4] -0.005 | [5] -0.006 | [6] 0.027 | [7] -0.016 | [8] -0.073 | IRAK-1-4 Inhibitor I 0.023 | ibrutinib 0.04 | [9] 0.042 | ralimetinib 0.007 | [10] 0.006 | [11] 0.005 | [12] 0.138 | [13] 0.003 | [14] -0.057 | [15] -0.032 | [16] -0.032

REL isoform 2 (UniProt Q04864)
Sequence of UniProt Q04864 (Q04864 whole entry, looked up): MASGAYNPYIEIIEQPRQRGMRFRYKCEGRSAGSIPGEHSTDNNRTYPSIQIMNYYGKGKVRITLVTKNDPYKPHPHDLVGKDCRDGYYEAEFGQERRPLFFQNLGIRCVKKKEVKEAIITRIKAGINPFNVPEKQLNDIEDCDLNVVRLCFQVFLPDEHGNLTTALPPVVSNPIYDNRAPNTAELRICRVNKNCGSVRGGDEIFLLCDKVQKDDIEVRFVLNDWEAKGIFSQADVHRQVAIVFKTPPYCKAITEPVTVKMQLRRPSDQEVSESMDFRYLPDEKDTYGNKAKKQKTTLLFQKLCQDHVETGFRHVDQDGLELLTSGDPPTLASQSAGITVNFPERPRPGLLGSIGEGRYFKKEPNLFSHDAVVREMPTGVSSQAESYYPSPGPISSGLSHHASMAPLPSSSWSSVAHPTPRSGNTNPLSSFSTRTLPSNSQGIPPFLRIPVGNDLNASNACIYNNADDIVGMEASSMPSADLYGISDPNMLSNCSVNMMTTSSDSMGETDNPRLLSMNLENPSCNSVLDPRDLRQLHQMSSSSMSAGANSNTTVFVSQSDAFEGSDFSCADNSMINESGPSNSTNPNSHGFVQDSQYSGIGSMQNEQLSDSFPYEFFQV
inactive: erlotinib 0.022 | [1] -0.005 | [2] -0.048 | [3] 0.016 | [4] -0.017 | [5] 0.037 | [6] -0.019 | [7] -0.011 | [8] -0.02 | IRAK-1-4 Inhibitor I 0.019 | ibrutinib 0.032 | [9] 0.015 | ralimetinib 0.06 | [10] -0.003 | [11] 0.005 | [12] -0.018 | [13] 0.038 | [14] 0.022 | [15] -0.023 | [16] 0.049

RBBP7 (UniProt Q16576)
Sequence of UniProt Q16576 (Q16576 whole entry, looked up): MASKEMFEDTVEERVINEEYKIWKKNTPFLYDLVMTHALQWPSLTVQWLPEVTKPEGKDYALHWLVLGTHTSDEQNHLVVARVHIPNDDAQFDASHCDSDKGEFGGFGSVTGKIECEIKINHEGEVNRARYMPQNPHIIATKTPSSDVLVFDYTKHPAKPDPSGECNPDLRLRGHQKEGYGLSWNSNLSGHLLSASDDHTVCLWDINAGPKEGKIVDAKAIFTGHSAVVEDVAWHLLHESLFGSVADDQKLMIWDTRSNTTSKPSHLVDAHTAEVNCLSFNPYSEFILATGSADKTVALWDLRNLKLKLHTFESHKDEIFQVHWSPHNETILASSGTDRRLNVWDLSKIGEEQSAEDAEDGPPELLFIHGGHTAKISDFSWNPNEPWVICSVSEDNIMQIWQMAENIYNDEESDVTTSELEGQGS
inactive: erlotinib -0.038 | [1] -0.032 | [2] -0.021 | [3] -0.005 | [4] 0.007 | [5] -0.014 | [6] -0.008 | [7] 0.045 | [8] -0.022 | IRAK-1-4 Inhibitor I -0.082 | ibrutinib 0.062 | [9] 0.018 | ralimetinib 0.018 | [10] 0 | [11] -0.042 | [12] -0.003 | [13] 0.014 | [14] -0.114 | [15] 0.002 | [16] -0.03

RECQL5 (UniProt O94762)
Sequence of UniProt O94762 (O94762 whole entry, looked up): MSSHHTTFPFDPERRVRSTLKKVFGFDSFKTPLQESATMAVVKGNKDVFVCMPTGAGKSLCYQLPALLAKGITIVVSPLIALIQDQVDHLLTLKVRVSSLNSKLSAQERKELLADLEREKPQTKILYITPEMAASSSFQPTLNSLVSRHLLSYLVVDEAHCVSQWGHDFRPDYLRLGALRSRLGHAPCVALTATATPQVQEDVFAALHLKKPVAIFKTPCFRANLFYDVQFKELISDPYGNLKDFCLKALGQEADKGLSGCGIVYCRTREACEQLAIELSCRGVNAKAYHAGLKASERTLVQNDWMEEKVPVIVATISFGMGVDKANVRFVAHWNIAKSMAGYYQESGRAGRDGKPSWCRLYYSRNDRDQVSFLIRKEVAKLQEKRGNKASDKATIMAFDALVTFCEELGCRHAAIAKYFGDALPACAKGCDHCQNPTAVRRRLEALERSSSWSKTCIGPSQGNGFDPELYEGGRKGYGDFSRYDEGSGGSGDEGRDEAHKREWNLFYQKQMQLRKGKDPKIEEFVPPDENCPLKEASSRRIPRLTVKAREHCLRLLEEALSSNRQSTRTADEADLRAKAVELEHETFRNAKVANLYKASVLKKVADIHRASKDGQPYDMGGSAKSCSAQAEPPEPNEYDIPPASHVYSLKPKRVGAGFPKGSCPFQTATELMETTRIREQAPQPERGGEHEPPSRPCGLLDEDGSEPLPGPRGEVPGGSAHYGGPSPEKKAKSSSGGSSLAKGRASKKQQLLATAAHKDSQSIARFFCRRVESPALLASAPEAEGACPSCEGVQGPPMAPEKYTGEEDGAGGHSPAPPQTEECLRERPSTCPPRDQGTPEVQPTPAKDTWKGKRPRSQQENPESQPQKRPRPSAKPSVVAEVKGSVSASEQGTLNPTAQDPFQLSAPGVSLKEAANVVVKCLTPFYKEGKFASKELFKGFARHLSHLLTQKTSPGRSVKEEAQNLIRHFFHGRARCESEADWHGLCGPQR
inactive: erlotinib 0.046 | [1] -0.093 | [2] 0.282 | [3] 0.083 | [4] 0.005 | [5] -0.002 | [6] 0.012 | [7] -0.062 | [8] 0.036 | IRAK-1-4 Inhibitor I 0.006 | ibrutinib 0.014 | [9] -0.335 | ralimetinib 0.035 | [10] -0.015 | [11] 0.055 | [12] 0.03 | [13] -0.066 | [14] -0.044 | [15] 0.035 | [16] -0.001

SEH1L isoform 1 (UniProt Q96EE3)
Sequence of UniProt Q96EE3 (Q96EE3 whole entry, looked up): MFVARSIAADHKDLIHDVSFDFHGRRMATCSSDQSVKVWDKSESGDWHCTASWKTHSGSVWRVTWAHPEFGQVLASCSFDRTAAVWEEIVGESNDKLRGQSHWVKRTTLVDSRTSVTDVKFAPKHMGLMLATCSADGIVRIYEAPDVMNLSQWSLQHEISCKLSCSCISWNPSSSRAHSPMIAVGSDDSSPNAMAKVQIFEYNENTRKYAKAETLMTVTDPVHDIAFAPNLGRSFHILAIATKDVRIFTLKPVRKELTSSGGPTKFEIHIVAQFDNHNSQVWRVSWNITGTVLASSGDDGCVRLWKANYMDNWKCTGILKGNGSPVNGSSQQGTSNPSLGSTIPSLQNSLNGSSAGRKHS
inactive: erlotinib -0.008 | [1] 0.082 | [2] -0.001 | [3] -0.023 | [4] 0.014 | [5] -0.015 | [6] -0.012 | [7] -0.025 | [8] 0.026 | IRAK-1-4 Inhibitor I 0.031 | ibrutinib 0.013 | [9] -0.024 | ralimetinib -0.011 | [10] -0.008 | [11] 0.005 | [12] -0.021 | [13] -0.014 | [14] 0.015 | [15] 0.017 | [16] -0.014

RBMX (UniProt P38159)
Sequence of UniProt P38159 (P38159 whole entry, looked up): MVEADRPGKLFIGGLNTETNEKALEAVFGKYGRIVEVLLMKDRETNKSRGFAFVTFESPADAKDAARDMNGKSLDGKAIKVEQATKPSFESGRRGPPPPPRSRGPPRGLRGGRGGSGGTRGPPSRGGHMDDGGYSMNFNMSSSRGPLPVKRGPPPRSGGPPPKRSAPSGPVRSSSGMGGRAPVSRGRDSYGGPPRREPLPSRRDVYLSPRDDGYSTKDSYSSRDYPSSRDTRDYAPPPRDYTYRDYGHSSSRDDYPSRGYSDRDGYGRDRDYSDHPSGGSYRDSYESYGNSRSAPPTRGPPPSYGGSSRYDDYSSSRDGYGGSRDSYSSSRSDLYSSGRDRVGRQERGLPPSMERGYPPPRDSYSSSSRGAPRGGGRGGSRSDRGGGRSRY
inactive: erlotinib 0 | [1] 0.019 | [2] -0.056 | [3] 0.016 | [4] 0.013 | [5] 0.025 | [6] 0.018 | [7] 0.06 | [8] 0.029 | IRAK-1-4 Inhibitor I -0.012 | ibrutinib -0.034 | [9] -0.132 | ralimetinib 0.004 | [10] 0.032 | [11] -0.029 | [12] -0.017 | [13] 0.035 | [14] -0.016 | [15] -0.016 | [16] -0.006

— the supplement of paper PMC10849652
